An excerpt weighted towards active compounds, which were near 5.1% of everything screened.
Tau fibril ThT: tau fibrillization inhibition (ThT binding); recombinant tau K18 P301L, heparin-induced fibrillization, ThT fluorescence; Potency, µM (doses to about 57.4 µM), for the others: at the top dose activity, negative = inhibition, hits mostly inhibitors; 270,000 compounds, 2.1% hits; AID 1460; further: potency means the concentration at half of the fitted maximal effect; nearly all actives have a fitted effect of over 55% in size
Target sequence (P10636 561-689 P618L limits assumed): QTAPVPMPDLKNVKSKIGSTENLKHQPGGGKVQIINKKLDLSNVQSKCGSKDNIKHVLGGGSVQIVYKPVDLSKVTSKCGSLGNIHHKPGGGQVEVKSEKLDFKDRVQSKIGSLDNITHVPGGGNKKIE
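Using a mix of unlabeled (15 uM) and Alexa 594-labeled (0.24 uM) tau K18 P301L, heparin-triggered fibrillization over 6 hr at 37 C was scored by ThT fluorescence.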
Tau FP inhib: blocks human tau fibril formation measured by polarization | 280,000 compounds, 0.39% hits | Potency, µM (series often up to 57.7 µM), inactives show at the top dose activity, negative = inhibition, actives largely listed as inhibitors | P10636 | K18 P301L tau heparin fibrillization, Alexa594 FP, 6 h; further: potency means the concentration at half of the fitted maximal effect; nearly all actives have a fitted effect of over 55% in size
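Heparin (20 uM) drove fibril formation of recombinant tau K18 P301L, 15 uM unlabeled with 0.24 uM Alexa 594 label, for 6 hr at 37 C in 100 mM sodium acetate pH 7. Fluorescence polarization (555/632 nm) read 1 hr after 30 uM ThT.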
NPSR antag: antagonists of human neuropeptide S receptor cAMP signaling; CHO-NPSR cells, cAMP TR-FRET, antagonist mode; Potency, µM (titrated, usually from 38.3 µM), inactives show top-dose activity change, negative = inhibition, hits mostly inhibitors; 220,000 compounds, 1% hits; AID 1461; further: potency means the concentration at half of the fitted maximal effect; nearly all actives have a fitted effect of over 50% in size
Target sequence (Q6W5P4 whole entry, looked up): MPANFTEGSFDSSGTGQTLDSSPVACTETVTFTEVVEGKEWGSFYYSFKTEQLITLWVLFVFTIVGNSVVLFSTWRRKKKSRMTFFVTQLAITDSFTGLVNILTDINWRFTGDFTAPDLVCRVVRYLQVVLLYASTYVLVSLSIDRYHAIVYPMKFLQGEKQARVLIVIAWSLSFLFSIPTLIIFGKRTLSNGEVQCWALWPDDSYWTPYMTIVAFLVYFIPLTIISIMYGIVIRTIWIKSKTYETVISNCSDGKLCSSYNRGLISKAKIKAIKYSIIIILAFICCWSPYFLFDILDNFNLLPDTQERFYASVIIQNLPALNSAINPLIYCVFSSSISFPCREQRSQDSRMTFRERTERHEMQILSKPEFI
KDM4E inh: JMJD2E (human) inhibition; JMJD2E catalytic domain, FDH-coupled NADH fluorescence (FDH is formaldehyde dehydrogenase); 230,000 compounds, 1.6% hits; Potency, µM (series often up to 57.1 µM), inactives show at the highest dose activity change, negative = inhibition, hits mostly inhibitors; active means well fitted inhibition curve with a large enough effect, not every such curve was filed as active; inconclusive means small, poorly fitted or top-dose-only effect, or another doubt; inactive means no such curve, though single readings can be large or run the other way;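 further: potency means the concentration at half of the fitted maximal effect; 0% = wells with enzyme and -100% = buffer wells without enzyme; nearly all actives have a fitted effect of over 50% in size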
PNC assembly inh: perinucleolar compartment assembly inhibition; PC3M PTB-GFP, PNC prevalence imaging, 16 h; hits give low values; activity change (PNC), negative = inhibition, % at 10 µM; 140,000 compounds, 3.1% hits; AID 2417;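 active means readout at or below -70, meaning at least 70% loss of cells showing the perinucleolar compartment, a nuclear body marking cancer cells; inconclusive means readout between -30 and a set limit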;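 further: plate controls were DMSO wells for no effect and camptothecin positive control wells for full effect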
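PC3M cells stably expressing PTB-GFP, 750–1000 cells/well, treated 16 h at 37 °C with compound (23 nl of library stock), in duplicate. After paraformaldehyde fixation and Hoechst stain, imaged at 20x; PNC prevalence scored by image analysis.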
Tau fluor counter: counter-screen for tau fibril formation inhibitors; tau K18 P301L (four-repeat tau fragment) Alexa594 fluorescence, heparin fibrillization; Potency, µM (titrated, usually from 57.7 µM), inactives show top-dose activity change, negative = decrease; 280,000 compounds, 0.93% hits; AID 1463; further: potency means the concentration at half of the fitted maximal effect; nearly all actives have a fitted effect of over 55% in size
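Human K18 P301L tau (15 uM unlabeled plus 0.24 uM Alexa 594-labeled, final) in 100 mM sodium acetate pH 7 was mixed with compound and 20 uM heparin and incubated 6 hr at 37 C.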
* hit, by the source's call; ? = inconclusive; nt = no result given; [ ] = remark or other dose. Unless noted, the call rests on the fitted dose curve; in most records, active means well fitted curve in the direction sought with a large enough effect; inconclusive means small, poorly fitted or top-dose-only effect, or another doubt; inactive means no such curve, though single readings can be large; an effect the other way counts as inactive or inconclusive. Unless noted, on the % scale 0 is the no-effect control and ±100 the full control effect.

SMILES | Tau fibril ThT | Tau FP inhib | NPSR antag | KDM4E inh | PNC assembly inh | Tau fluor counter
COc1ccccc1N1CCN(C(=O)c2cnc(N3CCOCC3)c3ccccc23)CC1 | 3% | 6% | nt | nt | nt | 4%
O=C(O)CSCC(=O)Nc1cc(C(F)(F)F)ccc1Cl | -1% | -1% | -13%[46.1 µM] | -7% | 9 | 2%
O=S(=O)(N/N=C/c1cccc(OC2CSC2)c1)c1ccccc1 | -2% | -9% | -3% | -7% | -112* | -9%
Cc1cccc2sc(NC(=O)C3CCN(S(=O)(=O)c4cc([N+](=O)[O-])ccc4Cl)CC3)nc12 | ? | 11% | -7% | 13µM* | 12 | ?
CC(C)(C)OC(=O)N/N=C/c1c[nH]c2ccccc12 | ? | 13% | -6% | 3% | -109* | ?
CCOC(=O)C(C(=O)OCC)C1CCS(=O)(=O)C1 (stereo not given) | 4% | 5% | 1%[46.1 µM] | 11% | -100* | 2%
Cc1onc(-c2ccccc2)c1C(=O)NC(=S)NNC(=O)c1cc(-c2ccc(F)cc2)n[nH]1 | nt | 3% | -10% | 13µM* | nt | -19%
CCCCn1c(SCC(=O)c2ccc(O)c(O)c2)nc2ccsc2c1=O | ? | 9% | -9%[46.1 µM] | ? | -25 | ?
COc1cc(OC)cc(C(=O)Nc2c(F)cccc2F)c1 | 11% | 2% | 9% | -1% | -119* | 6%
COCCCN1C(=O)/C(=C/c2ccc(CNS(=O)(=O)c3ccccc3)o2)C(C(=O)OC)=C1C | 14µM* | ? | -17% | ? | nt | -19%
CC(C)n1c(=O)c2oc3ccccc3c2n(Cc2ccccc2F)c1=O | 1% | 0% | nt | nt | nt | -6%
CC(=O)Nc1ccc(NC(=O)C2Cc3ccccc3N2C(=O)c2ccccc2)cc1 (stereo not given) | -4% | -10% | nt | nt | nt | -13%
Cc1ccc(C(=O)OCC(=O)NC(=O)c2cccn2C)cc1 | -15% | -5% | -1%[46.1 µM] | ? | -81* | -10%
CCC(NC(=O)/C(=C\c1ccc2c(c1)OCO2)NC(C)=O)C(=O)O (stereo not given) | 5% | -4% | 5% | -27% | -125* | 7%
C#CCOCCOCCOCCNc1nc(N2CCN(C(=O)[C@H](CCCCN)n3cc(C(N)CO)nn3)CC2)nc(N2CCN(C(=O)[C@H](CCC(=O)O)n3cc(C(N)CC(C)C)nn3)CC2)n1 (stereo not given in full) | 1% | -13% | 20% | 20µM* | nt | 4%
CCN(CC)CCNC(=O)c1cc2c(-c3ccc(Cl)cc3)nn(C)c2s1 | -11% | -9% | -15%[46.1 µM] | ? | 4 | -25%
CCOC(=O)c1cc(S(=O)(=O)Nc2ccc(OC)c(Cl)c2)[nH]n1 | -2% | -10% | nt | nt | nt | -6%
Cc1nc2nc(SCC(=O)C(C)(C)C)[nH]c2cc1Br | 1% | -7% | -29%[46.1 µM] | 12% | 4 | -10%
COc1ccc(C2CC(C(F)(F)F)n3ncc(C(=O)NCc4cccnc4)c3N2)cc1OC (stereo not given) | -13% | 0% | -3%[46.1 µM] | 0% | -82* | -8%
Cc1ccccc1CSc1cn(CCNC(=O)c2cccs2)c2ccccc12 | ? | -17% | nt | nt | nt | 7.9µM*[quencher]
CC(C)c1nc2oc3c(NCC4CCCO4)ncnc3c2c2c1CCC2 (stereo not given) | -5% | 9% | ? | ? | -98* | -3%
CC(C)(C)C(=O)[C@@H]1[C@@H]2C(=O)N(c3ccc4c(c3)OCCO4)C(=O)[C@@H]2C2c3ccccc3C=CN21 (stereo not given in full) | 28µM* | ? | -16%[46.1 µM] | -17% | -24 | ?
CCOc1ccccc1NC(=O)C(OC(=O)c1ccccc1NS(=O)(=O)c1cccs1)c1ccccc1 (stereo not given) | 5% | -1% | -3% | ? | 2 | -13%
O=C(Cc1ccccc1)N/N=C/C=C/c1ccccc1[N+](=O)[O-] | -4% | -12% | 1% | 5% | nt | -3%
CCN(C(=O)Cn1nnc2sc(-c3ccccc3)cc2c1=O)c1cccc(C)c1 | ? | ? | nt | nt | nt | -19%
SMILES | Tau fibril ThT | Tau FP inhib | NPSR antag | KDM4E inh | PNC assembly inh | Tau fluor counter
Cc1ccc2nc(/C(C#N)=C\c3cc(O)ccc3[N+](=O)[O-])[nH]c2c1 | 16µM* | 14% | -22% | -2% | nt | -27%
CCOc1ccc(CNC(=O)Cn2ncc3c(=O)oc4ccc(C)cc4c32)cc1 | 0% | -7% | nt | nt | nt | 5%
O=C(N/N=C/c1cn(-c2ccccc2)nc1-c1cc2ccccc2o1)c1ccccc1Br | 6% | 7% | -14% | 0% | 0 | 4%
CCOc1ccc(-n2c(O)cc(=O)[nH]c2=O)cc1 | nt | ? | 22% | 3% | nt | ?
Cc1c(NC(=O)c2ccc(-c3ccc(F)cc3)o2)cccc1-c1nc2ncccc2o1 | ? | -13% | nt | nt | nt | -8%
Cc1oc2c(c(C)cc3oc(=O)c(CC(=O)NCCc4ccc(Cl)cc4)c(C)c32)c1C | 1% | 0% | nt | nt | nt | 3%
O=C(NO)c1ccccc1O | -6% | 4% | 39% | 10µM* | 0 | -8%
COc1cc(S(=O)(=O)NCCc2c(C)[nH]c3ccccc23)c(C)cc1C | ? | ? | nt | nt | nt | 13µM*[quencher]
CCOC(=O)c1sc(NC(=O)Nc2ccccc2Cl)cc1C | -8% | ? | -45% | 27% | 4 | 8.9µM*[quencher]
Cc1ccc2scc(N3CCN(c4ccccc4)CC3)c(=O)c2c1 | 4µM* | -5% | nt | nt | nt | -30%
Cc1ccc2c(c1)C(=O)OC(C(=O)Nc1ncc(Cc3ccc(C(C)C)cc3)s1)C2 (stereo not given) | -1% | -5% | nt | nt | nt | -2%
COc1ccc(OC)c(CCNC(=O)CCc2cn(Cc3cc(C)ccc3C)c3ccccc23)c1 | -3% | ? | nt | nt | nt | -6%
CCCNS(=O)(=O)c1ccc(OCC(=O)Nc2ccccc2F)cc1 | -16% | -1% | -11% | 7% | -112* | -17%
S=C1NCCc2ccc(Cl)cc2C1c1ccccc1Cl (stereo not given) | -4% | -10% | -21%[46.1 µM] | 3% | -100* | ?
Cc1ccc(C2NC(=O)NC3=C2CCc2ccccc23)cc1 (stereo not given) | ? | -1% | -27%[46.1 µM] | ? | -2 | -4%
C=Cc1ccc(Cn2c(C(=O)O)c(CNCc3ccccc3)c3ccc(C)cc32)cc1 | -16% | 2% | nt | nt | nt | -20%
O=C(Nc1ccc(NC(=O)C2CC2)nc1)c1cccs1 | 9% | 3% | -6%[46.1 µM] | 1% | -107* | 3%
CCc1ccc2nc(N3C(=O)C(O)=C(C(=O)c4ccco4)C3c3cccs3)sc2c1 (stereo not given) | ? | 5% | 10µM* | ? | -100* | -5%
COCCN(C(=O)Nc1ccccc1)c1ccccc1C | 5% | 2% | -15%[46.1 µM] | 2% | -100* | 3%
Nc1ccc(-c2nc3ccc(N)cc3s2)cc1 | 11µM* | 1% | -34% | ? | nt | ?

Assay outcomes deposited in PubChem by National Center for Advancing Translational Sciences (NCATS).
